From PubChem
Most compounds without a hit are left out; they make up all but 8.7% or so of the library.
HP1b binding inh = HP1-beta chromodomain-methylated histone interaction inhibition; AlphaScreen HP1-beta / biotin-H3K9me3 peptide binding; 0.56% of 390,000 active; Potency, µM (top dose mostly 114 µM), inactives show at the top dose activity change, negative = inhibition, most hits filed as inhibitors; P83916; further: nearly all actives have a fitted effect of over 70% in size
Target sequence (P83916 whole entry, looked up): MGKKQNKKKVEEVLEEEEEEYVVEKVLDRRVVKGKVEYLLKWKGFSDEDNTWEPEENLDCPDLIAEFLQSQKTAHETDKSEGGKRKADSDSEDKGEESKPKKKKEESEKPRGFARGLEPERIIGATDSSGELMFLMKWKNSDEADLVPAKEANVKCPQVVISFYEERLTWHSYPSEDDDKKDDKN
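Compound inhibition of the preformed complex between 50 nM HP1-beta and 50 nM biotinylated H3K9me3 peptide was read by AlphaScreen. Buffer was PBS pH 7.4 with 0.01% Tween-20. Incubations ran 30 min at room temperature, with 10 ug/mL donor/acceptor beads.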
G9a inh = inhibitors of human histone lysine methyltransferase G9a; 8.8% of 350,000 active; Potency, µM (titrated, usually from 102 µM), for the others: at the top dose activity, negative = inhibition, usual class: inhibitors; AID 504332; G9a H3K9 monomethylation, AlphaScreen, 2 h; further: on the % scale 0 is the no-effect control and ±100 the full control effect; nearly all actives have a fitted effect of over 75% in size
Target sequence (Q96KQ7 913-1193 limits assumed): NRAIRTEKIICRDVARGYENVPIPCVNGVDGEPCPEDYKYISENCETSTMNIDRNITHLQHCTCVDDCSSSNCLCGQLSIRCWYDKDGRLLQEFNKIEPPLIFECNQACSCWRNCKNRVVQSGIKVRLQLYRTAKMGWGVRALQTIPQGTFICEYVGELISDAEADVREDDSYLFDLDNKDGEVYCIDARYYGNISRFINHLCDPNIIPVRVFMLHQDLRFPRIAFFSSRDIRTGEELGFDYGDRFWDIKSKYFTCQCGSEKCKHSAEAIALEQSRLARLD
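Quantitative HTS format: methyltransferase activity on a biotin-tagged H3K9 peptide is measured by AlphaScreen, using a rabbit anti-monomethyl-H3K9 antibody with streptavidin donor and anti-IgG acceptor beads. Final levels are 20 nM enzyme, 500 nM peptide, 20 uM SAM; 2 h RT.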
BAZ2B block = BAZ2B (human) inhibition; AID 504333; Q9UIF8; 4.4% of 360,000 active; AlphaScreen BAZ2B-H3K14Ac peptide displacement; Potency, µM (top dose mostly 114 µM), inactives show top-dose activity change, negative = inhibition, most hits filed as inhibitors; further: on the % scale 0 is the no-effect control and ±100 the full control effect; nearly all actives have a fitted effect of over 60% in size
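Compounds, titrated to a top concentration of 110 uM, were incubated 30 min at room temperature with preformed BAZ2B/acetyl-K14 H3 peptide complex (50 nM each). Proximity signal was measured by AlphaScreen after 20 min with beads.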
12-LOX inh = inhibitors of human 12S-lipoxygenase ALOX12; Potency, µM (series often up to 108 µM), for inactives: at the top dose activity change, negative = inhibition, usual class: inhibitors; purified 12hLO, xylenol orange hydroperoxide absorbance; AID 1671190; 1.1% of 580,000 active; further: on the % scale 0 is the no-effect control and ±100 the full control effect
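Hydroperoxide product was detected by ferrous iron/xylenol orange as the 573 to 405 nm absorbance ratio. Arachidonic acid at 40 uM (final) was turned over for 30 min at room temperature by 150 nM human 12hLO, pH 7.0 Hepes buffer, after 15 min compound preincubation.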
JMJD2A Tudor = JMJD2A Tudor domain (human) inhibition | AID 504339 | O75164 | 4.4% of 390,000 active | AlphaScreen JMJD2A-Tudor / H3K4me3 peptide binding | Potency, µM (top dose mostly 114 µM), for the others: at the top dose activity change, negative = inhibition, usual class: inhibitors; further: on the % scale 0 is the no-effect control and ±100 the full control effect; nearly all actives have a fitted effect of over 50% in size
Sfp inh = inhibitors of Bacillus subtilis Sfp phosphopantetheinyl transferase; Biochemical Sfp PPTase activity, qHTS; Potency, µM, for inactives: largest response in the series, negative = inhibition, hits mostly inhibitors; 3.5% of 310,000 active; Q9F4F7;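 further: the enzyme is Sfp with the accession as filed and its product quenches rhodamine fluorescence; 0% = enzyme reaction without inhibitor and -100% = no enzyme wells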
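Sfp 15 nM + cpd, 15 min RT; start w/ rhodamine-CoA 5 uM, BHQ-2-YbbR 12.5 uM (final); 50 mM Hepes pH 7.6, 10 mM MgCl2, 0.01% NP-40, 0.01% BSA; read 525/598 nm at 0 and 30 min.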
Numbers without * were called inactive; ? = inconclusive; / = not tested or not shown; [ ] = remark or other dose. The call rests on the fitted dose curve; in most records, active means well fitted curve in the direction sought with a large enough effect; inconclusive means small, poorly fitted or top-dose-only effect, or another doubt; inactive means no such curve, though single readings can be large; an effect the other way counts as inactive or inconclusive. Potency means the concentration at half of the fitted maximal effect.

SMILES	HP1b binding inh	G9a inh	BAZ2B block	12-LOX inh	JMJD2A Tudor	Sfp inh
O=[N+]([O-])c1ccc(Cl)c(C2Nc3cccc4cccc(c34)N2)c1	?	13µM*	18µM*	-16%	25µM*	?
O=[N+]([O-])c1ccc(O)c(-c2nc(-c3ccccc3)c(-c3cccs3)[nH]2)c1	?	35%[0.501 µM]	35µM*	-4%	45µM*	7%
CC(=O)Nc1ccc(C2(C(=O)N3CCC(N4CCCCC4)CC3)CCCCC2)cc1	/	/	/	17%	/	/
Oc1[nH]c(=S)sc1/C=C1\C(c2ccccc2)=Nc2ccccc21	-14%	2.5µM*	?	?	16µM*	-13%
COc1ccc(CNc2ccccc2)cc1Br	49%	-5%[59 µM]	23%	-1%	-7%	-11%
O=C(CNc1cc(S(=O)(=O)N2CCOCC2)ccc1NCC1CCCO1)Nc1ccc(C(F)(F)F)cc1 (stereo unspecified)	-23%	1%[12.7 µM]	1%	-5%	?	/
CN1CCc2c(n(CC(O)CN(CCO)CCO)c3ccccc23)C1=O (stereo unspecified)	50%	35µM*	-15%	-13%	-28%	?
Cc1ccccc1OCc1nc(C2CN(C(=O)C(C)c3ccccc3)C2)no1 (stereo unspecified)	/	/	/	-3%	/	/
Cc1ccc2nc(NC(=S)NC(=O)c3ccco3)sc2c1	-11%	50µM*	-7%	-17%	-16%	?
COc1ccccc1N1CCN(S(=O)(=O)c2ccc(-n3cnnn3)c(C)c2)CC1	26%	?	4%	-29%	-17%[57.1 µM]	4%
CCN1CCN(c2nnc(-c3ccccc3)c3ccccc23)CC1	37%	?	2%	0%	-3%	15%
CCn1cnnc1CC1CCN(C(=O)c2cnn3c(C)c(Cc4ccccc4Cl)c(C)nc23)CC1	/	/	/	29%	/	/
O=C(Nc1c(-c2ccccc2)nc2sccn12)c1cccc(S(=O)(=O)N2CCOCC2)c1	/	/	/	-2%	/	/
CCn1c2ccccc2c2cc(CNCCc3c[nH]c4ccccc34)ccc21	/	/	/	40µM*	/	/
CC(C)(C)N=Cc1cc(Br)ccc1O	/	/	/	56µM*	/	/
COCCCn1c(C(C)NC(=O)OCc2ccccc2)nc2cccnc21 (stereo unspecified)	/	/	/	89%	/	/
COc1cc(NS(=O)(=O)c2ccc3oc(=O)c4ncn(C)c4c3c2)cc(OC)c1	38%	-11%[59 µM]	-14%	-21%	-2%	/
O/N=C/c1ccccc1I	/	/	/	10%	/	/
O=C1C=C(c2ccccc2)OC(c2ccccc2)O1 (stereo unspecified)	81%	?	50µM*	0%	14%	13%
COc1ccc(CNC(=O)COC(=O)/C=C/c2ccco2)cc1	2%	56µM*	?	-10%	-9%	?
Cc1ccc(OCC(=O)N(C)CC(=O)NCc2ccco2)c(Br)c1	?	56µM*	50µM*	?	35µM*	/
CCN(CC)c1ccc(/C=N/NS(=O)(=O)c2ccc(C)c([N+](=O)[O-])c2)cc1	?	40µM*	?	?	35µM*	-5%
COc1ccc(C(=O)C(C)Oc2ccccc2Cl)cc1 (stereo unspecified)	/	/	/	2%	/	/
CC1(C)C2CC=C(/C=N/NC(N)=O)C1C2 (stereo unspecified)	/	/	/	-6%	/	/
